Bioassay records: PubChem, National Center for Advancing Translational Sciences (NCATS)
JMJD2A Tudor = inhibitors of human JMJD2A Tudor domain; O75164; AlphaScreen JMJD2A-Tudor / H3K4me3 peptide binding; Potency, µM (highest dose often 114 µM), without a hit: top-dose activity change, negative = inhibition, most hits filed as inhibitors; 390,000 compounds, 4.4% hits; AID 504339; note: % is set by controls: 0 for no effect and ±100 for the full control effect; nearly all actives have a fitted effect of over 50% in size
G9a block = inhibitors of human histone lysine methyltransferase G9a | Q96KQ7 | G9a H3K9 monomethylation, AlphaScreen, 2 h | Potency, µM (titrated, usually from 102 µM), inactives show top-dose activity, negative = inhibition, actives largely listed as inhibitors | 350,000 compounds, 8.8% hits; note: % is set by controls: 0 for no effect and ±100 for the full control effect; nearly all actives have a fitted effect of over 75% in size
Target sequence (Q96KQ7 913-1193 limits assumed): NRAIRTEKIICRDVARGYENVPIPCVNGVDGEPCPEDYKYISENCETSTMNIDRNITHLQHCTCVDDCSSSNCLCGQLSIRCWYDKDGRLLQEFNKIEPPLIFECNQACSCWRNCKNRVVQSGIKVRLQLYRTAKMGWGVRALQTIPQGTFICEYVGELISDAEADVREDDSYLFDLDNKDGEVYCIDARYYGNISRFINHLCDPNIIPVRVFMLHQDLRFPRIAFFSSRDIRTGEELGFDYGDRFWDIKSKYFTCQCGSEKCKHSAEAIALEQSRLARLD
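Signal arises when biotinylated H3K9 peptide, once monomethylated, bridges streptavidin donor and antibody-captured acceptor beads. Enzyme at 20 nM was preincubated 15 min with test compounds; peptide 500 nM and SAM 20 uM then reacted for 2 h.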
HP1b binding inh = HP1-beta chromodomain-methylated histone interaction inhibition. P83916. AlphaScreen HP1-beta / biotin-H3K9me3 peptide binding. Potency, µM (titrated, usually from 114 µM), inactives show top-dose activity change, negative = inhibition, actives largely listed as inhibitors. 390,000 compounds, 0.56% hits. AID 540317; note: nearly all actives have a fitted effect of over 70% in size
Target sequence (P83916 whole entry, looked up): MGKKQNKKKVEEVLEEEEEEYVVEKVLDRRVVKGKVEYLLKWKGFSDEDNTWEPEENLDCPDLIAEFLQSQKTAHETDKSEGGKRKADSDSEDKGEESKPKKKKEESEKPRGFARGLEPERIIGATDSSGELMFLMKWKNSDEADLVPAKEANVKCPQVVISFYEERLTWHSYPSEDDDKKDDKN
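HP1-beta protein (50 nM final) preincubated 30 min at room temperature with biotinylated H3(1-18)K9me3 peptide (50 nM) in PBS pH 7.4, 0.01% Tween-20, then compound added for 30 min. AlphaScreen streptavidin donor/nickel chelate acceptor beads (10 ug/mL final), 30 min dark, luminescence read.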
BAZ2B block = BAZ2B (human) inhibition | AlphaScreen BAZ2B-H3K14Ac peptide displacement | Potency, µM (series often up to 114 µM), for inactives: at the highest dose activity change, negative = inhibition, most hits filed as inhibitors | 360,000 compounds, 4.4% hits; note: % is set by controls: 0 for no effect and ±100 for the full control effect; nearly all actives have a fitted effect of over 60% in size
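Complex of BAZ2B and biotin-H3K14Ac (50 nM apiece) forms over 30 min at RT, then faces library compounds up to 110 uM for another 30 min; AlphaScreen beads added, 20 min dark incubation, luminescence read.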
GLS inhibitor = glutaminase GLS (human) inhibition | GLS enzymatic activity, qHTS titration | Potency, µM (doses to about 45.5 µM), for the others: at the highest dose activity change, negative = inhibition, actives largely listed as inhibitors | 410,000 compounds, 0.21% hits | AID 624170; note: % is set by controls: 0 for no effect and ±100 for the full control effect
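Enzyme dispensed in phosphate buffer (45 mM, pH 8.2, 0.02% Tween-20), compounds pinned in, then 1 mM L-glutamine solution and the glutamate oxidase–HRP–Amplex Red mix added; fluorescence read immediately and again after 30 min at room temperature.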
* hit, by the source's call; u = inconclusive; x = no result given; [ ] = remark or other dose. Shown are actives, neighbours in structure and some others; about 10% of the full set was active somewhere. Calls come from the whole dose curve; as a rule, active = well fitted curve in the direction sought with a large enough effect; inconclusive = small, poorly fitted or top-dose-only effect, or another doubt; inactive = no such curve, though single readings can be large; an effect the other way counts as inactive or inconclusive. Potency is the fitted concentration of half-maximal effect.

SMILES | JMJD2A Tudor | G9a block | HP1b binding inh | BAZ2B block | GLS inhibitor
COc1cc(C(c2c(C)[nH][nH]c2=O)c2c(C)[nH][nH]c2=O)cc([N+](=O)[O-])c1O | 44.7µM* | u | u | u | u
NC(C(=O)O)C(CC(=O)O)c1ccc(Cl)cc1 (configuration not stated) | x | 25.7%[59 µM] | x | x | x
Cc1ccc(N2CC(C(=O)Nc3nccs3)CC2=O)cc1Cl (configuration not stated) | 4.2% | -22.3%[12.7 µM] | 6.8% | 8.0% | -9.5%
Cc1nn(-c2ccccc2)cc1C(c1c(N)[nH]c(=S)[nH]c1=O)c1c(N)[nH]c(=S)[nH]c1=O | -15.0%[11.4 µM] | 31.6µM* | 13.9% | -36.3% | -14.1%
Cc1nn(-c2ccc(Cl)cc2)c2[nH]c(CCl)cc(=O)c12 | 79.4µM* | u | 8.7% | -30.8% | -18.8%
CCOC(=O)C1CCCN(C(=O)CCNS(=O)(=O)c2ccc(Br)cc2)C1 (configuration not stated) | -12.8% | 0.2%[12.7 µM] | 56.1% | -4.6% | -21.7%
CC(C)OC(=O)CSc1nc2ccccc2s1 | -15.3%[11.4 µM] | -46.4%[12.7 µM] | 38.4% | 63.0% | -14.7%
COc1cc(/C=C2/SC(=S)N(Cc3ccccc3)C2=O)ccc1O | 39.8µM* | 44.7µM* | u | 39.8µM* | 1.4%
Cc1cc(NC(=O)CN2CCC(C)CC2)no1 | 5.01µM* | 3.55µM* | u | x | 0.3%
Oc1cc2c(cc1C(c1ccc(Cl)c(Cl)c1)N1CCCC1)OCO2 (configuration not stated) | 10µM* | 1.41µM* | 20µM* | 35.5µM* | -1.2%
COc1ccc(C2=Nn3c(nnc3-c3ccco3)SC2)cc1 | -22.5% | 17.0%[59 µM] | 16.0% | -0.6% | -0.4%
O=[N+]([O-])c1ccc(Sc2nccn2Cc2ccccc2)c([N+](=O)[O-])c1 | u | 44.7µM* | -32.9% | u | 0.7%
Cc1ccc(C)c2nc3sc(C(=O)N4CCCc5ccccc54)c(N)c3cc12 | -33.6% | u | 14.2% | 1.3% | 2.3%
O=C(Nc1cc([N+](=O)[O-])ccc1O)NC1CCS(=O)(=O)C1 (configuration not stated) | -2.0% | 15.8µM* | 19.3% | 10.0% | 20.9%
Nc1nsc2ccccc12 | -1.1% | 39.8µM* | 7.4% | 11.3% | -18.5%
CC[n+]1ccccc1/C=C1\Sc2ccc(C)cc2N1C | u | 43.4%[0.501 µM] | 49.3% | u | -10.4%
O=C(Nc1ccc(OCc2cc(=O)n3ccccc3n2)cc1)c1ccccc1Cl | -35.7% | -21.6%[59 µM] | 22.4%[57 µM] | 6.1% | -23.2%
CCN1CCc2nc(N)sc2C1 | 2.9% | 12.6µM* | -19.8% | -15.2% | 30.2%
Cc1cc(=O)c2cc3nc(-c4cccnc4)oc3c(Br)c2o1 | x | 39.8µM* | x | 79.4µM* | x
Cc1cc(C)c(C)c(OCC(O)CN2CCN(c3ccccn3)CC2)c1 (configuration not stated) | -26.3% | 79.4µM* | 18.5% | u | 0.4%
COc1ccccc1N1CC(C(=O)Nc2nnc(SCC(=O)N3CCOCC3)s2)CC1=O (configuration not stated) | -7.6% | u | 35.7% | -11.5% | 8.2%
O=C(Nc1cc(Cl)ccc1-n1cncn1)c1ccc(Br)o1 | -9.0% | 56.2µM* | 38.5% | -0.1% | 5.7%
CCOc1ccc(C(=O)c2cn(CC(=O)Nc3ccc(F)c(F)c3)c3cc4c(cc3c2=O)OCCO4)cc1 | -6.3% | 8.3%[59 µM] | 29.5% | -3.5% | -4.2%
CC(=O)N1CCC2(CC1)OC(=O)C(C)=C2C(=O)Nc1cccc(Cl)c1C | -16.5% | 7.9%[59 µM] | 37.9% | -5.6% | 4.4%
CC(=O)C1=C(O)C(=O)N(c2ccc(Br)cc2)C1c1cccc(F)c1 (configuration not stated) | -23.3% | 44.7µM* | 11.1% | -34.2% | 14.0%
SMILES | JMJD2A Tudor | G9a block | HP1b binding inh | BAZ2B block | GLS inhibitor
COc1cc(/C=N\NC(=O)CC#N)ccc1OC/C=C/c1ccccc1 | 79.4µM* | 14.8% | 33.3% | 56.2µM* | -7.9%
Cc1ccc(NC(=O)CSc2nc3c(oc4ccccc43)c(=O)n2Cc2ccco2)cc1 | u | 2.6%[59 µM] | 0.5% | 4.9% | -15.4%
CCCNC(=O)c1nc(C)n(-c2cc(Cl)ccc2Cl)n1 | -12.0% | 13.8% | -14.0% | -1.7% | -13.0%
CCN(CC)c1ccc(/C=N/N2C(=O)c3ccccc3C2=O)c(O)c1 | -25.7% | u | 9.3% | 15.2% | 8.8%
CCc1nc2ccc(C(=O)N(CC)CCN(C)C)cn2c1N(CC)C(=O)NCCc1ccccc1 | x | x | x | x | 7.6%
CCC(=O)/C=C1/Sc2ccccc2N1CC | u | 8.91µM* | -14.1% | -8.6% | 23.0%
